Compound activity: PubChem BioAssay, Buhrlage Lab, Dana-Farber Cancer Institute and Novartis Institutes for BioMedical Research (Cambridge, Mass)
USP28 block: blocks human USP28 ubiquitin-rhodamine cleavage; Q96RU2; purified USP28, Ub-rhodamine cleavage fluorescence, 30 min; inhibition, % at 25 µM; actives 3% (n = 47,000); AID 1645857
USP8 inh: inhibitors of human USP8 deubiquitinase; purified USP8, Ub-rhodamine cleavage fluorescence, 30 min; inhibition, % at 20 µM; AID 1645853; actives 4.2% (n = 47,000); P40818
OTUD3 block: inhibitors of human OTUD3 deubiquitinase | Q5T2D3 | purified OTUD3, Ub-rhodamine fluorescence, 2 h | inhibition, % at 25 µM | actives 0.7% (n = 47,000) | AID 1645858
Target sequence (Q5T2D3 whole entry, looked up): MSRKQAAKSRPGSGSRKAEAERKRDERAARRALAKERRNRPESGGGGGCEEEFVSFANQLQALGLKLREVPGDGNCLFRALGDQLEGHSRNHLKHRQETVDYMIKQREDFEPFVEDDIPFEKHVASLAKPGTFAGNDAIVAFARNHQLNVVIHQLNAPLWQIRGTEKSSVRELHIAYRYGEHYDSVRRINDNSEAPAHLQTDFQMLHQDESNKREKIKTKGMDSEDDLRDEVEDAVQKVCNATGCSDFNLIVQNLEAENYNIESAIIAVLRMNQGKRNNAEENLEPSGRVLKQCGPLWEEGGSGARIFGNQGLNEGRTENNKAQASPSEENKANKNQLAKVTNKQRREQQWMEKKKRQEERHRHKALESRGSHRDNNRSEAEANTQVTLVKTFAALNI
USP30 inh: inhibitors of human USP30 deubiquitinase; actives 5.3% (n = 47,000); Q70CQ3; purified USP30, Ub-rhodamine cleavage fluorescence; inhibition, % at 25 µM
USP17 block: human USP17-like deubiquitinase inhibition; A8MUK1; purified USP17, Ub-rhodamine cleavage fluorescence, 3 h; inhibition, % at 50 µM; actives 6.5% (n = 47,000)
Of the large screens only hits and unclear results are named; the others gave an inactive call. Shown are actives, neighbours in structure and some others; about 13% of the full set was active somewhere. Rule as the data show it: active = inhibition above about 30%; inactive = the rest.

COc1ccc2c(C)c(CC(=O)N[C@@H](Cc3c[nH]c4ccccc34)C(=O)O)c(=O)oc2c1	none
O=C(CNC(=O)c1cc2ccccc2o1)Nc1cccc(F)c1	USP30 inh 46
CCOC(=O)C1CCCN(C(=O)C(=O)c2cn(CC(=O)N3CCCCC3)c3ccccc23)C1 (configuration not stated)	USP8 inh 79.9, USP17 block 34.3
COCCCNc1cc(-c2cncc(-c3cccs3)c2)nc(-c2ccccc2)n1	none
CCOC(=O)c1ccc(NC(=O)/C(=C/c2ccccc2Cl)c2ccccc2)cc1	none
CN1C(=O)CCc2cc(NS(=O)(=O)c3ccccc3C(F)(F)F)ccc21	none
O=C(COc1ccc(Cl)cc1)Nc1ccc(S(=O)(=O)Nc2ccccc2)cc1	USP30 inh 38, USP17 block 41
COc1cccc(C2=Nc3cc(C)c(C)cc3NC(=O)C2)c1	none
COc1ccc2c(C)c(CCC(=O)N3CC[C@@]4(O)CCCC[C@H]4C3)c(=O)oc2c1	none
O=C(Cn1cc(SCc2ccccc2Cl)c2ccccc21)N1CCCC1	USP17 block 32.0
CNC(=O)C1Cn2ccnc2C2(CCN(C(=O)NCCc3ccccc3)CC2)O1 (configuration not stated)	none
COC(=O)c1sc2ccccc2c1NC(=O)c1ccc(Br)s1	USP17 block 70.2
CCN(c1ccc(NC(=O)CSc2nnc(-c3ccccc3)n2-c2ccc(OC)c(OC)c2)cc1)C(C)C	USP28 block 41, USP30 inh 46, USP17 block 63
COc1ccc(NC(=O)c2cc3c(CO)cnc(C)c3oc2=Nc2cccc(F)c2)c(OC)c1	USP30 inh 33
Cc1ccc(/C=C/C(=O)Nc2ccc3nc(N4CCN(c5ncccn5)CC4)cc(C)c3c2)cc1	none
COC(=O)CCC(c1ncc(C(F)(F)F)cc1Cl)S(=O)(=O)c1ccccc1 (configuration not stated)	USP8 inh 31, USP30 inh 58, USP17 block 44
Cc1cccc(NC(=O)CN2C(=O)CC(c3ccccc3)S(=O)(=O)c3ccccc32)c1C (configuration not stated)	USP17 block 51.2
CCn1c(=O)c(-c2ccc(C(=O)Nc3cc(C)ccc3OC)cc2)nc2cccnc21	USP17 block 37
COc1ccc(-c2ocnc2C(=O)Nc2ccccc2F)cc1OC	OTUD3 block 37.4, USP30 inh 81.2, USP17 block 76.0
O=C(Nc1cc(C(F)(F)F)cc(C(F)(F)F)c1)c1cnc2sccn2c1=O	none
Cn1c(=O)c2c(-c3ccccc3)n(-c3ccc4c(c3)OCCO4)cc2n(C)c1=O	USP8 inh 74.4, USP17 block 32.2
COC(=O)c1ccc(CNC(=O)c2ccc(Oc3ccccc3)cc2)cc1	USP8 inh 34
Cc1cc(CNC(=O)c2cc3ccccc3oc2=O)nn1C	none
CCC(C)NC(=O)c1cc2c(=O)n3cccc(C)c3nc2n1Cc1ccccc1 (configuration not stated)	none
COc1ccc(S(=O)(=O)N2CC[C@@H]3[C@H]2C(=O)N(C)[C@@H](C)C(=O)N3C)cc1	none
CC(=O)c1ccc(NC(=O)c2nc3ccccc3nc2N2CCN(C)CC2)cc1	none
O=C1CCSc2ccc(C(=O)O)cc2N1	none
COc1cccc(C(=O)Nc2cccn3nc(C)nc23)c1	none
Cc1noc(C)c1-c1ccc(S(=O)(=O)Nc2ccc(C#N)cc2)cc1	USP8 inh 31
CNc1nc2c(c(=O)n1C)CN(S(=O)(=O)c1ccc(C)cc1)CC2	none
O=C(c1ccc(-n2cccn2)nc1)N1CCCC1c1cnccn1 (configuration not stated)	none
O=c1c(N2CCNCC2)nc2cccnc2n1Cc1ccccc1	none
O=C(Nc1cccnc1)c1cn(Cc2ccc(F)cc2)cc2c(=O)n(-c3ccccc3)nc1-2	none
O=C(/C=C/c1ccccc1)N1CCc2[nH]nc(-c3ccc(F)cc3)c2C1	none
COC(=O)c1ccc(CNC(=O)c2cc3ccccc3oc2=O)cc1	USP17 block 62 (no result: USP28 block, USP30 inh)
Cc1cccc(NC(=O)Cn2c(=O)n(CC(=O)NCCc3ccccc3)c(=O)c3ccccc32)c1C	USP30 inh 48
COc1cccc(NC(=O)C(C)N2Cc3ccccc3C2=O)c1 (configuration not stated)	none
CC(=O)NC(Cc1ccccc1)C(=O)NC1CCN(C(=O)c2ccc(C)cc2)CC1 (configuration not stated)	none
O=C(COc1cccc(C(=O)NCc2ccccc2)c1)Nc1ccc(Oc2ccccc2)cc1	OTUD3 block 40, USP30 inh 56, USP17 block 40
